# Measurements as given in PubChem BioAssay AID2551 (National Center for Advancing Translational Sciences (NCATS), 2010).
# Screen size: about 310,000 compounds; about 17,000 (5.5%) were called active. Roughly 11% stayed inconclusive and do not appear here. Calls follow the shape of the dose curve; as a rule, active = well fitted inhibition curve with a large enough effect; inconclusive = small, poorly fitted or top-dose-only effect, or effect the other way; inactive = no such curve, though single readings can be large or run the other way. For the sample, actives were picked, then their nearest neighbours and some compounds at random.
# Molecular target: Nuclear receptor ROR-gamma (Mus musculus) (UniProt P51450)
# Experiment: qHTS for inhibitors of ROR gamma transcriptional activity; also: nearly all actives have a fitted effect of over 60% in size
# Conditions: Drosophila S2 Gal4-RORgamma UAS-luciferase reporter, 20 h; series mostly up to 53.6 µM; activity change, negative = inhibition: at the top concentration
# Procedure, shortened: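 Using a luciferase readout, inhibitors were identified by reduced reporter activity in Drosophila cells coexpressing a copper-inducible Gal4–ROR gamma fusion and UAS-driven Photinus luciferase, incubated 20 hr after 700 uM copper sulfate.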
# % is scaled to controls: 0 for no effect and ±100 for the full control effect; potency is read from the fitted curve at half-maximal effect.
# Nuclear receptor ROR-gamma (Mus musculus), sequence (P51450 whole entry, looked up): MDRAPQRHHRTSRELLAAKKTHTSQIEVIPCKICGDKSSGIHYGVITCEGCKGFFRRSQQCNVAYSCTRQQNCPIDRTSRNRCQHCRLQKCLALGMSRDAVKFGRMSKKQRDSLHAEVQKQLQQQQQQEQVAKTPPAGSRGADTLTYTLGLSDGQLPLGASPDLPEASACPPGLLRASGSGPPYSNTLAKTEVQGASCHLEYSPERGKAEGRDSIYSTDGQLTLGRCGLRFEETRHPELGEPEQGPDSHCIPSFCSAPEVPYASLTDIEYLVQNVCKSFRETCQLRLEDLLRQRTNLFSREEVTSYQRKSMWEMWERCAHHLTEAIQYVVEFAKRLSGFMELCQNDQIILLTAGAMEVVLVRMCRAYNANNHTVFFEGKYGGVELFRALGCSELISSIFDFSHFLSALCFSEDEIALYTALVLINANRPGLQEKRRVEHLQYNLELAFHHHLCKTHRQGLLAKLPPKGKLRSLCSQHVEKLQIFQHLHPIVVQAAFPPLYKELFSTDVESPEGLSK
SMILES,"activity change, negative = inhibition",Potency
C/C(=N\NC(=O)c1ccccc1C)c1ccc(N2CCOCC2)cc1,8.86% (inactive),–
CCCCOc1ccc(C(=O)NCc2ccncc2)cc1,15.1% (inactive),–
COc1ccc(-c2cc(C(=O)N3CCN(c4ccc(F)cc4)CC3)no2)cc1,4.47% (inactive),–
CC(C)CC(=O)c1c[nH]c(C(=O)NCc2ccccc2)c1,3.37% (inactive),–
CSc1cccc(NC(=O)CSc2ccccc2)c1,25.1% (inactive),–
CC1(C)Cc2c(sc3nc4n(c(=N)c23)CCCCC4)CO1,25.8% (inactive),–
CC1=C/C(=N\OS(=O)(=O)c2ccccc2)C=CC1=O,–,1.58 µM (active)
Cc1c(Cl)cccc1NC(=O)CCC(=O)N/N=C/c1ccco1,4.27% (inactive),–
Cc1cccc(C(=O)Nc2nnc(Cc3c[nH]c4ccccc34)s2)c1,27.2% (inactive),–
CCc1ccc(NC(=O)CS(=O)CC(=O)NCCCc2ccccc2)cc1 (configuration not stated),-11.9% (inactive),–
O=C(CCC(=O)Nc1ccccc1)N/N=C/c1ccccc1F,23% (inactive),–
COc1ccc(Cc2nc3ccc(C(=O)NCC4CCOCC4)cc3o2)cc1OC,42.4% (inactive),–
O=C(COC(=O)c1ccc(Oc2ccccc2)cc1)Nc1nnc(-c2ccccc2)o1,–,2.82 µM (active)
COc1ccccc1/C=C/C(=O)NC(=S)N1CCOCC1,–,7.08 µM (active)
N#Cc1ccc(CSc2ncccn2)cc1,-36.2% [at 1.91 µM] (inactive),–
CC(=O)Nc1ccc(Oc2ccc3c(c2)C(=O)NC3=O)cc1,20.2% (inactive),–

SMILES,"activity change, negative = inhibition",Potency
CS(=O)(=O)N(CC(=O)Nc1ccc(F)cc1)C1CCCCC1,-10.2% (inactive),–
O=C(CCc1nnc2ccc(NCc3ccco3)nn12)Nc1cc(F)ccc1F,12.4% (inactive),–
CCOC(=O)c1[nH]cnc1C(=O)Nc1ccccc1C,–,12.6 µM (active)
Cc1cccc(NC(=O)c2ccc(OCC(=O)NCc3ccccc3)cc2)c1C,1.17% (inactive),–
COc1ccc(NC2CCCN(C(=O)c3ccncc3)C2)cc1 (configuration not stated),-21% (inactive),–
CC(C)(C)SCCNC(=O)c1cccc([N+](=O)[O-])c1,13.9% (inactive),–
CCOC(=O)c1ccc(N2C(=O)CC(Sc3nc(O)c(CC)c(=O)[nH]3)C2=O)cc1 (configuration not stated),-0.429% (inactive),–
Cc1ccc(NC(=O)c2nc[nH]c2C(=O)N[C@@H](CCCCNC(=O)OC(C)(C)C)C(=O)OC(C)(C)C)cc1,–,8.91 µM (active)
O=C(Nn1cnc2ccccc2c1=O)c1ccccc1,12.3% (inactive),–
CCn1c(CSCc2c(Cl)cccc2Cl)n[nH]c1=S,–,3.16 µM (active)
CC(=O)OC(C(=O)NC1CCCCC1)c1ccccc1 (configuration not stated),-6.92% [at 10 µM] (inactive),–
COc1ccc(NC(=O)NCCN2CCN(c3ccc(C)cc3)CC2)c(Cl)c1,4.43% (inactive),–
CCCn1c(CCNc2nc(-c3ccc(OC)cc3)cs2)nc2ccccc21,–,11.2 µM (active)
COc1ccc(OCCCCN2CCC(C)CC2)cc1,3.61% (inactive),–
COc1ccc2c(C)c(CCC(=O)NC3CC3)c(=O)oc2c1C,7.24% (inactive),–
CNc1nc(-c2ccccc2OC)nc2ccccc12,-40.8% (inactive),–
